Reference: PubChem BioAssay (EPA / NIEHS)
“And” between values parts separate entries of the source, which are not always exact repeats. Equal entries are not always repeated. Where a structure was tested more than once in an assay, its records may differ in their call. The source made the active and inactive calls. How the source made its calls: active means hit-call score of the fitted dose curve at least 0.9, where 1 is the maximum; inactive means score below 0.9.

How the values were obtained:
[1] = read-out: Matrix Metallopeptidase 9 (MMP9), MMP9 (gene 4318); assay: BSK_KF3CT_MMP9: BioMAP Diversity Plus: KF3CT Assay for Matrix Metallopeptidase 9 (MMP9) Biomarker Activity (AID 2283074); details: primary human keratinocytes with fibroblasts; actives raise or lower the signal;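 on AC50: MMP9 protein level quantified by ELISA in the co-culture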
Outline: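 MMP-9 quantified by ELISA after 24 h chemical treatment of primary human skin keratinocyte/fibroblast co-cultures; gain or loss fitted against DMSO, with parallel SRB staining (0.1% SRB, 560 nm) for overt cytotoxicity.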

[2] = read-out: urokinase plasminogen activator (uPA), PLAU (gene 5328); assay: BSK_KF3CT_uPA: BioMAP Diversity Plus: KF3CT Assay for urokinase plasminogen activator (uPA) Biomarker Activity (AID 2283075); details: primary human keratinocytes with fibroblasts; actives raise or lower the signal
Outline: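 ELISA read-out of uPA 24 h after dosing human skin keratinocytes co-cultured with foreskin fibroblasts. Signal change fitted both ways relative to DMSO; sulforhodamine B on parallel cultures marks overt cytotoxicity.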

[3] = read-out: CD40, CD40 (gene 958); assay: BSK_LPS_CD40: BioMAP Diversity Plus: LPS Assay for CD40 Biomarker Activity (AID 2283076); details: primary human HUVEC with PBMC; actives raise or lower the signal
Outline: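 Using a multiplexed primary human co-culture (umbilical vein endothelium plus PBMC), CD40 was read by ELISA 24 h after dosing, with cytotoxicity tracked by sulforhodamine B staining of parallel cultures and activity fitted bidirectionally versus DMSO.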

[4] = read-out: E-selectin (Homo sapiens) (UniProt P16581); assay: BSK_LPS_Eselectin: BioMAP Diversity Plus: LPS Assay for Eselectin Biomarker Activity (AID 2283077); details: primary human HUVEC with PBMC; actives raise or lower the signal
Outline: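 Dose chemical onto LPS-driven HUVEC/PBMC co-culture; after 24 h, run ELISA for E-selectin; fit up- and down-going responses relative to DMSO control.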

[5] = read-out: Interleukin-8 (IL8), CXCL8 (gene 3576); assay: BSK_LPS_IL8: BioMAP Diversity Plus: LPS Assay for Interleukin-8 (IL8) Biomarker Activity (AID 2283078); details: primary human HUVEC with PBMC; actives raise or lower the signal
Outline: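 In this LPS system, chemical-treated human umbilical vein endothelium/PBMC co-cultures were harvested at 24 h for IL-8 ELISA.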

[6] = BSK_LPS_SRB: Viability Assessment in the BioMAP Diversity Plus: LPS Assay (AID 2283079); details: primary human HUVEC with PBMC;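 further: total protein by sulforhodamine B absorbance as a cytotoxicity measure; measured one day after compound addition; fitted in both directions against DMSO so loss or gain of signal counts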
Outline: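 Cytotoxicity endpoint in human endothelial–PBMC co-culture: 24 h exposure, then SRB (0.1%) staining, 560 nm read.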

[7] = read-out: Interleukin-1 alpha (IL1a), IL1A (gene 3552); assay: BSK_LPS_IL1a: BioMAP Diversity Plus: LPS Assay for Interleukin-1 alpha (IL1a) Biomarker Activity (AID 2283080); details: primary human HUVEC with PBMC; actives raise or lower the signal
Outline: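 Primary human HUVEC and PBMC co-culture stimulated with LPS is dosed and harvested at 24 h. Both increases and decreases in ELISA-measured IL-1a are scored relative to DMSO.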

[8] = read-out: Monocyte Chemoattractant Protein-1 (MCP1), CCL2 (gene 6347); assay: BSK_LPS_MCP1: BioMAP Diversity Plus: LPS Assay for Monocyte Chemoattractant Protein-1 (MCP1) Biomarker Activity (AID 2283081); details: primary human HUVEC with PBMC; actives raise or lower the signal;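 on AC50: secreted MCP-1 protein quantified by ELISA in culture supernatant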
Outline: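 Values derive from bidirectional fitting against DMSO of ELISA-measured MCP-1 in a human primary endothelial and mononuclear cell co-culture, 24 h after chemical addition under LPS activation.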

[9] = BSK_LPS_PGE2: BioMAP Diversity Plus: LPS Assay for Prostaglandin E2 (PGE2) Biomarker Activity (AID 2283082); details: primary human HUVEC with PBMC; actives raise or lower the signal;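 on AC50: secreted prostaglandin E2 measured by ELISA in LPS-stimulated co-culture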
Outline: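 Primary human endothelial cells and blood mononuclear cells, co-cultured with LPS, receive test chemical; PGE2 ELISA follows at 24 h, with SRB-stained parallel cultures flagging cytotoxicity.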

[10] = read-out: Macrophage colony-stimulating factor (MCSF), CSF1 (gene 1435); assay: BSK_LPS_MCSF: BioMAP Diversity Plus: LPS Assay for Macrophage colony-stimulating factor (MCSF) Biomarker Activity (AID 2283083); details: primary human HUVEC with PBMC; actives raise or lower the signal
Outline: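 Bidirectional fit versus DMSO of ELISA-measured M-CSF in co-cultured human umbilical vein endothelial cells and PBMC, sampled 24 h after dosing.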

[11] = read-out: Tissue Factor, F3 (gene 2152); assay: BSK_LPS_TissueFactor: BioMAP Diversity Plus: LPS Assay for Tissue Factor Biomarker Activity (AID 2283084); details: primary human HUVEC with PBMC; actives raise or lower the signal
Outline: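 Read-out: CD142 ELISA, 24 h. System: LPS-driven human endothelial/PBMC co-culture. Analysis: up- or down-signal fitted against DMSO.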

[12] = read-out: Tumor necrosis factor (Homo sapiens) (UniProt P01375); assay: BSK_LPS_TNFa: BioMAP Diversity Plus: LPS Assay for Tumour Necrosis Factor alpha (TNFa) Biomarker Activity (AID 2283085); details: primary human HUVEC with PBMC; actives raise or lower the signal;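 on AC50: TNFa protein level quantified by ELISA in the co-culture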
Outline: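 ELISA-based TNFa endpoint in a human endothelial–PBMC co-culture sampled 24 h post-exposure. Curves were fitted in both directions using DMSO as baseline of activity.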

[13] = read-out: Vascular cell adhesion molecule 1 (VCAM1), VCAM1 (gene 7412); assay: BSK_LPS_VCAM1: BioMAP Diversity Plus: LPS Assay for Vascular cell adhesion molecule 1 (VCAM1) Biomarker Activity (AID 2283086); details: primary human HUVEC with PBMC; actives raise or lower the signal
Outline: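 Measured by ELISA: VCAM-1 in LPS-activated HUVEC/PBMC co-cultures 24 h after treatment. Values reflect bidirectional fitting with DMSO as baseline.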

[14] = read-out: CD38, CD38 (gene 952); assay: BSK_SAg_CD38: BioMAP Diversity Plus: SAg Assay for CD38 Biomarker Activity (AID 2283087); details: primary human HUVEC with PBMC; actives raise or lower the signal
Outline: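 Measures CD38 on a human endothelial/PBMC co-culture driven by SEB and TSST-1, 24 h after compound exposure, using ELISA with fluorescence detection; DMSO defines baseline for bidirectional curve fitting.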

[15] = read-out: CD40, CD40 (gene 958); assay: BSK_SAg_CD40: BioMAP Diversity Plus: SAg Assay for CD40 Biomarker Activity (AID 2283088); details: primary human HUVEC with PBMC; actives raise or lower the signal
Outline: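 Endpoint derived by fitting increases or decreases versus DMSO controls. CD40 is detected by fluorescence ELISA in a human vascular co-culture of endothelium and PBMC at 24 h.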

[16] = read-out: CD69, CD69 (gene 969); assay: BSK_SAg_CD69: BioMAP Diversity Plus: SAg Assay for CD69 Biomarker Activity (AID 2283089); details: primary human HUVEC with PBMC; actives raise or lower the signal;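 on AC50: cell surface CD69 protein quantified by ELISA with fluorescence detection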
Outline: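 ELISA, fluorescence read-out: CD69 on human umbilical vein endothelial cell + PBMC co-culture, 24 h post-dosing. Gain or loss of signal fitted bidirectionally against DMSO baseline.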

[17] = read-out: Monocyte Chemoattractant Protein-1 (MCP1), CCL2 (gene 6347); assay: BSK_SAg_MCP1: BioMAP Diversity Plus: SAg Assay for Monocyte Chemoattractant Protein-1 (MCP1) Biomarker Activity (AID 2283090); details: primary human HUVEC with PBMC; actives raise or lower the signal
Outline: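 Values derive from bidirectional fitting of ELISA-measured MCP1 against DMSO controls. Readings were taken 24 h after dosing human vascular endothelial cells co-cultured with peripheral blood mononuclear cells under superantigen stimulation.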

[18] = read-out: E-selectin (Homo sapiens) (UniProt P16581); assay: BSK_SAg_Eselectin: BioMAP Diversity Plus: SAg Assay for Eselectin Biomarker Activity (AID 2283091); details: primary human HUVEC with PBMC; actives raise or lower the signal
Outline: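 Endpoint values derive from bidirectional fitting relative to DMSO, using ELISA-measured E-selectin in a human vascular co-culture (umbilical vein endothelium plus PBMC) sampled 24 h after dosing.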

[19] = read-out: Monokine induced gamma interferon (MIG), CXCL9 (gene 4283); assay: BSK_SAg_MIG: BioMAP Diversity Plus: SAg Assay for Monokine induced gamma interferon (MIG) Biomarker Activity (AID 2283092); details: primary human HUVEC with PBMC; actives raise or lower the signal
Outline: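 ELISA readout of MIG/CXCL9; primary human umbilical vein endothelial cells co-cultured with peripheral blood mononuclear cells; 24 h post-dose; gain/loss fit vs DMSO baseline.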

[20] = BSK_SAg_PBMCCytotoxicity: PBMC Cytotoxicity Assessment in the BioMAP Diversity Plus: SAg Assay (AID 2283093); details: primary human HUVEC with PBMC;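 further: PBMC viability measured as Alamar Blue reduction fluorescence at 546/580 nm; fitted both ways against DMSO so a hit may be loss or gain of signal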;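 on AC50: PBMC superantigen activated with SEB plus TSST-1 one hour after compound addition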
Outline: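 Alamar Blue reduction (6 h, ex/em 546/580 nm) read after 90 h culture of PBMC pre-dosed 1 h then stimulated with SEB plus TSST-1, 20 ng/mL each. Gain or loss of signal fitted relative to DMSO.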

Measured: AC50

E-selectin (Homo sapiens), sequence (P16581 whole entry, looked up): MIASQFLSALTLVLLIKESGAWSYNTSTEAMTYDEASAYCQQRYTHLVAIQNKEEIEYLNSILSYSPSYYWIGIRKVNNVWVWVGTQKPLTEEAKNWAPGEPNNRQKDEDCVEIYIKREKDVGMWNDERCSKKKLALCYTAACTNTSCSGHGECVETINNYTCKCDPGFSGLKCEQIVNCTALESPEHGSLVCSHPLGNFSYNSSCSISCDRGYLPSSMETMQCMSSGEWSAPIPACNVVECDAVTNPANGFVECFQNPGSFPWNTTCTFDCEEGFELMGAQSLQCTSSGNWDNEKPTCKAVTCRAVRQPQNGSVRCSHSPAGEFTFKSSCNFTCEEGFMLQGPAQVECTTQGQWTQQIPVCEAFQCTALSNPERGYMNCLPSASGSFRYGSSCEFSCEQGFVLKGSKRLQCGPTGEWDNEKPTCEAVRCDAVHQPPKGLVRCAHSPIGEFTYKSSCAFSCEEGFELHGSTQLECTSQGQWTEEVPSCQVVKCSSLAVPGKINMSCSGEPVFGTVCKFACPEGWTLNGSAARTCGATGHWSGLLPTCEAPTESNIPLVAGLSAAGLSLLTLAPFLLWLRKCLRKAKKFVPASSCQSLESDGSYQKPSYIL
Tumor necrosis factor (Homo sapiens), sequence (P01375 whole entry, looked up): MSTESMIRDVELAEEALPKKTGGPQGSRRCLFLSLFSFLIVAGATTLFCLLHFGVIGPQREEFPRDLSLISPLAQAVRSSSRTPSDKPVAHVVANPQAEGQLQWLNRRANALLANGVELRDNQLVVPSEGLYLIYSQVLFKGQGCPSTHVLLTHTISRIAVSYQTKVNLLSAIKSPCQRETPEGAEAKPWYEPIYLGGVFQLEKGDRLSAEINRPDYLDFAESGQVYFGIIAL

O=C1CCCO1
inactive: all assays above

CCNS(=O)(=O)C(F)(F)C(F)(F)C(F)(F)C(F)(F)C(F)(F)C(F)(F)C(F)(F)C(F)(F)F
active: [1] 29.6 µM and 40.2 µM and 36.2 µM | [2] 50.5 µM and 47.5 µM | [3] 46.1 µM and 42.2 µM | [5] 30 µM | [6] 44.2 µM and 46 µM | [8] 48.8 µM and 51.7 µM | [10] 49 µM | [12] 1.1 µM | [13] 30 µM | [14] 19.3 µM and 48.6 µM and 30 µM | [15] 12.2 µM and 36.6 µM and 30.4 µM | [16] 5.71 µM and 24.7 µM and 20.2 µM | [17] 48.7 µM | [18] 30 µM | [19] 49.1 µM | [20] 48 µM
inactive: [2] | [3] | [4] | [5] | [6] | [7] | [8] | [9] | [10] | [11] | [12] | [13] | [17] | [18] | [19] | [20]

CC(C)(O)c1cnn2c(-c3ccc(F)c(-c4c(F)cccc4C#N)c3)cnc2n1
active: [1] 34.6 µM | [2] 31.9 µM | [5] 3.82 µM | [9] 30.6 µM | [10] 20 µM | [12] 9.68 µM | [13] 20 µM | [15] 20 µM | [20] 7.8 µM
inactive: all other assays above

Brc1ccc(Oc2ccccc2)cc1
not listed: [18]
inactive: all other assays above

O=C(N[C@H](c1ccccc1)[C@@H]1CN2CCC1CC2)c1c(Cl)ccc(C(F)(F)F)c1Cl
active: [1] 41.7 µM | [2] 42.7 µM | [3] 19.5 µM | [5] 7.76 µM | [6] 29.7 µM | [9] 4.3 µM | [13] 17.7 µM | [14] 29.7 µM | [16] 29.7 µM | [20] 14.7 µM
inactive: all other assays above

c1ccc(N=Nc2ccccc2)cc1
inactive: all assays above
